# Only some compounds are listed: those with a hit (about 6.8% of all), similar ones and a draw of the others.
# NADH enzymes = blocks coupling enzymes of NAD/NADH assays. IC50, µM (top dose mostly 10 µM), without a hit: at the top dose inhibition. coupled PK/LDH NADH assays, four targets. 0.02% of 65,000 active;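 active = single-dose screening hits from any of four coupled enzyme assays that gave an IC50 when retested across doses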;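 also: the DPM-DC format reads NADH fluorescence rather than 340 nm absorbance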
# A340 absorber = compounds absorbing at 340 nm | AID 708 | compound absorbance at 340 nm, fold over control | 65,000 tested, under 10 active | fold change at 10 µM;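 active = at 10 µM dose, initial 340 nm absorbance at least 2 fold that of control wells; inactive = change under 2 fold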;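 also: initial absorbance extrapolated from kinetic A340 decline of NADH oxidation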
# Fluor 339 460 = intrinsic fluorescence of library compounds, ex339/em460 – biochemical, MLSMR library, data from DPM-DC assay, artefact control, profiling panel; compound autofluorescence, ex339/em460 nm, NADH buffer; stronger effect = higher value; 1 = no-compound wells, NADH background; fluorescence fold increase at 10 µM; 5.5% of 65,000 active; AID 709;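 active = at 10 µM, mean starting fluorescence two-fold or more over control wells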;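 also: signal is the first read of a kinetic run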
# Spn DPM-DC inh = blocks S. pneumoniae diphosphomevalonate decarboxylase; purified DPM-DC, PK/LDH coupled NADH fluorescence; calls only at 10 µM; 0.49% of 65,000 active; AID 556;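 active = the 320 compounds with the highest percent inhibition in the single-dose primary screen, excluding strongly autofluorescent ones, cut at about 32% in these data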;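 also: kinetic rate of NADH fluorescence loss reporting ADP formed by the decarboxylase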
# Spn MK inh = blocks S. pneumoniae mevalonate kinase; 0.48% of 65,000 active; inhibition, % at 10 µM; purified MK, PK/LDH-coupled NADH absorbance 340 nm;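 active = ranked among the strongest by inhibition in the single 10 µM screen, a fixed top-ranked set picked for dose follow-up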
# Spn PMK inh = blocks S. pneumoniae phosphomevalonate kinase. 0.49% of 65,000 active. inhibition, % at 10 µM. purified PMK, PK/LDH-coupled NADH absorbance 340 nm. AID 539;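 active = top-ranked compounds by inhibition in the single 10 µM screen, taking a fixed number of the strongest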;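 also: 0% = full reaction with DMSO carrier and 100% = background rate without enzyme reaction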
# Numbers without * were called inactive; i = inactive; nt = not tested or not shown; + = active, no number; [ ] = another dose, or the depositor's remark.
SMILES,NADH enzymes,A340 absorber,Fluor 339 460,Spn DPM-DC inh,Spn MK inh,Spn PMK inh
c1cnc2c(SCc3ccc(-c4nnco4)cc3)cccc2c1,3.0%,1.03,3.33*,nt,0.0,6.0
COCC(C)n1c(COc2ccccc2F)nnc1SCc1c(C)noc1C (stereo not drawn),11.0%,1,1,i,3.0,29.0*
Cc1ccc(C)c(-c2nc3ccc(N)cc3[nH]2)c1,8.0%,1,2.97*,nt,6.0,12.0
Cc1cc(NS(=O)(=O)c2ccc(-c3ccccc3)cc2)no1,4.0%,1.03,0.98,i,9.0,0.0
O=C(OCC(=O)N1CCN(C(=O)c2ccco2)CC1)c1ccccc1OCc1ccc(Cl)cc1,3.0%,1,1.07,i,0.0,9.0
O=C(NCc1ccccn1)c1coc(=O)c(Br)c1,9.0%,1.17,2.37*,nt,11.0,7.0
CCN(CC)S(=O)(=O)c1ccc(Nc2nc3ccccc3n3nnnc23)cc1,7.0%,1.1,3.63*,i,0.0,7.0
CCOC(=O)CCCSc1nc2sc(C)c(C)c2c(=O)[nH]1,3.0%,1.05,1.09,i,1.0,9.0
CCCn1c(-c2ccc(OC)cc2)nc2nc3ccccc3nc21,12.0%,1.17,2.11*,nt,6.0,17.0
CCOC(=O)CC(=O)CSc1ccc2nnc(-c3ccc(C)cc3)n2n1,18.0%,1,0.89,+,8.0,11.0
Cc1cc(OCC(=O)N2CCOCC2)cc2oc(=O)c3ccccc3c12,0.0%,1.02,2.89*,nt,0.0,0.0
COC(=O)C(C)Oc1ccc2c3c(c(=O)oc2c1)CCCCC3 (stereo not drawn),1.0%,1.02,2.96*,nt,0.0,2.0
COc1ccc(-c2cc(C(=O)NCCN3CCOCC3)c3ccccc3n2)cc1,6.0%,1.09,4.89*,nt,0.0,11.0
CCN(CC)S(=O)(=O)c1ccc2[nH]cc(C(=O)NCCN3CCCCC3C)c(=O)c2c1 (stereo not drawn),8.0%,1.08,2.97*,i,0.0,13.0
Cc1cccc(-n2nc3c(c2NC(=O)c2ccco2)CSC3)c1C,8.0%,0.98,1.06,i,0.0,25.0*
O=c1[nH]cnc2cc(Cl)ccc12,7.0%,1.02,1.12,i,12.0,8.0
O=c1c[n+]([O-])c2ccccc2n1OCc1c(F)cccc1F,6.0%,1.12,1.26,i,8.0,12.0*
Brc1ccccc1-c1nnc(-c2cccnc2)o1,0.0%,1.03,1.1,i,0.0,0.0
CCOC(=O)CC1=CC(C)(CC(=O)OCC)C(C#N)(C#N)C(N)=C1C#N (stereo not drawn),3.0%,1.13,1.06,i,7.0,3.0
CCOc1ccc2nc(NCCNC(=O)C3CC3)c(C)cc2c1,7.0%,1.02,3.76*,nt,7.0,7.0
Cc1cc(C(F)F)n2nc(C(=O)Nc3cccc(C(F)(F)F)c3)nc2n1,4.0%,1.02,1.13,i,4.0,7.0
c1csc(-c2ccc3ccccc3n2)c1,13.0%,1.14,2.64*,i,7.0,13.0
COc1ccc(-c2nc(C#N)c(NCCc3ccccc3)o2)cc1OC,12.0%,1.07,3.89*,nt,12.0,11.0
COc1ccc2c(c1)cc1n2CCN2CCCN=C12,12.0%,1.05,2.1*,i,11.0,10.0
C=C(C)CSc1nc2c(cc1C#N)CCC2,2.0%,1.04,1.15,i,5.0,0.0
SMILES,NADH enzymes,A340 absorber,Fluor 339 460,Spn DPM-DC inh,Spn MK inh,Spn PMK inh
COc1ccccc1C(=O)NCCc1nc2ccccc2[nH]1,6.0%,1,1.09,i,12.0,6.0
O=C1c2ccccc2NC(c2cnc3ccccc3n2)N1O (stereo not drawn),5.0%,1.06,1.51,i,6.0,9.0
CCOc1cc2nc(-c3ccc(OC)c(OC)c3)nc(N3CCOCC3)c2cc1OC,15.0%,1.09,1.47,i,10.0,6.0
CN1CCN(S(=O)(=O)c2ccc(Cc3ccc(S(=O)(=O)N4CCN(C)CC4)cc3)cc2)CC1,3.0%,1.01,1.06,i,0.0,9.0
COc1ccc(-c2nc(C#N)c(N3CC(C)OC(C)C3)o2)cc1OC (stereo not drawn),4.0%,1.09,2.12*,nt,7.0,0.0
COc1cc(OC)c(C2CC(=O)N3CN(c4ccccc4)CSC3=C2C#N)cc1OC (stereo not drawn),23.0%,1.15,1.09,i,64.0*,5.0
O=C(Nc1cccc(-c2cnc3ccccc3n2)c1)c1ccco1,2.0%,1.05,1.09,i,0.0,0.0
COCCn1c(=NC(=O)CSCC(=O)NC2CCCCC2)sc2cc(OC)ccc21,6.0%,1.15,2.04*,i,4.0,13.0
Cc1nnc2sc(-c3cccc4ccccc34)nn12,12.0%,1.03,2.25*,i,11.0,14.0
Cc1cc(-c2cccs2)n[nH]1,1.0%,1.05,1.07,i,0.0,0.0
CCOc1cc(N2CCOCC2)c(OCC)cc1NS(=O)(=O)c1ccc(Cl)s1,5.0%,1.04,1.03,i,0.0,11.0
CC1(C)Cc2nc(N3CCOCC3)c(C#N)cc2CO1,14.0%,1.1,3.69*,nt,15.0,12.0
COC(=O)c1sc2nc(-c3ccco3)ccc2c1N,24.0%,1.17,2.87*,+,18.0,0.0
COc1ccccc1-c1c(C)oc2c(CN3CCN(CCO)CC3)c(O)ccc2c1=O,1.0%,1.13,3.92*,nt,2.0,0.0
Cc1[nH]n2c(=O)c3c(nc2c1-c1ccccc1)CCCC3,6.0%,1,1.53,i,3.0,9.0
COc1ccc(-c2ccc(-c3noc(-c4cccc(OC)c4)n3)c(OC)n2)cc1,9.0%,1.12,3.83*,nt,12.0,5.0
COCCCNc1nc2ccccc2nc1NS(=O)(=O)c1cccs1,8.0%,1.12,1.22,i,7.0,16.0
COc1ccc(CNC(=O)C2COc3ccccc3O2)c(OC)c1 (stereo not drawn),6.0%,0.99,1.12,i,6.0,11.0
Cn1c(-c2ccccc2)c(CCO)c2ccccc21,2.0%,0.99,1.37,i,0.0,0.0
CCN(CC)CCCNc1oc(-c2ccc(OC)c(OC)c2)nc1C#N,15.0%,1.07,3.91*,nt,13.0,16.0
COc1ccc(NC(=O)CN2c3cccc4cccc(c34)S2(=O)=O)cc1,5.0%,1.01,2.33*,i,0.0,13.0
C=CC[N+](C)(C)CCCNC(=O)/C=N/O,6.0%,1.03,1.07,i,15.0,4.0
COc1ccc(NC(=O)CSc2nc3c(c(=O)n2-c2ccc(C)cc2)SCC3)c(OC)c1,1.0%,1.07,1.06,i,4.0,0.0
